Test results reported in ChEMBL document CHEMBL1961873, “Compounds: GSK PKIS; Assays: Nanosyn kinase panel” (2012).

Target: Epidermal growth factor receptor (Homo sapiens) (UniProt P00533)
Conditions: at 0.1 µM

Chain of Epidermal growth factor receptor (Homo sapiens) (P00533 whole entry): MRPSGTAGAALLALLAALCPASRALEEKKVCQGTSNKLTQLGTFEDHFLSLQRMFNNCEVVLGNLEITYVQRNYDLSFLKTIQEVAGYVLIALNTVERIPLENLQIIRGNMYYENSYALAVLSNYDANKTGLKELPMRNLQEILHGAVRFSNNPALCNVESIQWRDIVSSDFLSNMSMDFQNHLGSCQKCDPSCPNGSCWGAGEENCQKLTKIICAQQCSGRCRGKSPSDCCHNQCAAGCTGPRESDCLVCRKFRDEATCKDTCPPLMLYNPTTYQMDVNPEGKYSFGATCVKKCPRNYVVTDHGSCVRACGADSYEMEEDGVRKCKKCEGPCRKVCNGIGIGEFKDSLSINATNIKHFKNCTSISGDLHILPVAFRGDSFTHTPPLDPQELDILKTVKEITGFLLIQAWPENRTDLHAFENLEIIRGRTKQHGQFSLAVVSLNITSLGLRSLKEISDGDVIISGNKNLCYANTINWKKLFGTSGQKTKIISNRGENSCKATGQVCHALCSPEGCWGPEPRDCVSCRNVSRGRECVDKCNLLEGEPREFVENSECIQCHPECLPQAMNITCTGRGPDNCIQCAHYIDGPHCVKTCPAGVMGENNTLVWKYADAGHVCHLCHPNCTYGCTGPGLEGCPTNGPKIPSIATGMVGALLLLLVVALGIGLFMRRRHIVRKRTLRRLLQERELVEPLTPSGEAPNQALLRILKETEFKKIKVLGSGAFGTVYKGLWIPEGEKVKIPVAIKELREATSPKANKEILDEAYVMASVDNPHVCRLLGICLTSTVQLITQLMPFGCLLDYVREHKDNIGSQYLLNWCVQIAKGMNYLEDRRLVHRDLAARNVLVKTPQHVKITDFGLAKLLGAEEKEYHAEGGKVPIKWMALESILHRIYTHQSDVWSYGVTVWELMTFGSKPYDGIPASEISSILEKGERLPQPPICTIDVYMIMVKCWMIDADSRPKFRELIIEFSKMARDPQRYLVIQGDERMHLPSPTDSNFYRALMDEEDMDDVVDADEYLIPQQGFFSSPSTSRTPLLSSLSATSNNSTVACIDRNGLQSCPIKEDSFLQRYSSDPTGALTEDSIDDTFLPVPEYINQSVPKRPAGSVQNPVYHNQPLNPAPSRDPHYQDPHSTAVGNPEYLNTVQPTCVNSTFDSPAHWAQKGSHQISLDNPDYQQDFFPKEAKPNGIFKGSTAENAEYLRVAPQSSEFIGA

First: O=C(Nc1n[nH]c2cc(-c3ccc(F)cc3)ccc12)C1CC1
Second: CN1CCC(n2cnc(-c3ccc(F)cc3)c2-c2ccnc(N)n2)CC1
The inhibition of the first is lower: -1.79% for the first, 5.7% for the second.

First: CNC(=O)c1cccc(C#Cc2cncnc2Nc2ccc(OCc3cccc(F)c3)c(Cl)c2)c1
Second: [O-][S+]1CCN(Cc2ccc(-c3ccc4ncnc(Nc5ccc(OCc6cccc(F)c6)c(Cl)c5)c4c3)o2)CC1
The inhibition of the first is lower: 62.1% for the first, 81.3% for the second.

Going from `COc1cccc(-c2c[nH]c3c(N/N=C/c4ccncc4)ncnc23)c1` to `COc1ccc(-c2cc3c(N)ncnc3o2)cc1`, the inhibition falls from 7.02% to 0.82%.

Compared with `CCn1c(-c2nonc2N)nc2cnc(Oc3cccc(NC(=O)c4ccc(N(C)C)cc4)c3)cc21`, `COc1ccc(-c2nn3ncccc3c2-c2ccnc(Nc3ccc4c(c3)OCCO4)n2)cc1` is lower in inhibition: 2.76% for the first, 0.51% for the second.

Going from `c1ccc(-c2nc3n(c2-c2ccc4c(c2)OCO4)CCC3)nc1` to `FC(F)(F)c1cccc(-c2nn3ncccc3c2-c2ccnc(Nc3ccc4c(c3)OCCO4)n2)c1`, the inhibition rises from 1.53% to 5.52%.

First: CC(C)COC(=O)c1ccc2c(c1)/C(=C/Nc1ccc(S(N)(=O)=O)cc1)C(=O)N2
Second: Cc1cccc2c1NC(=O)/C2=N\Nc1ccc(S(N)(=O)=O)cc1
The inhibition of the first is lower: 1.64% for the first, 5.97% for the second.

Compared with `N#Cc1c(NC(=O)c2ccc(F)cc2)sc2c1CCCC2`, `COC(=O)Nc1nc2ccc(S(=O)(=O)c3ccc(NC(=O)Nc4cc(C(F)(F)F)ccc4F)cc3)cc2[nH]1` is higher in inhibition: 0.63% for the first, 0.69% for the second.

Going from `NS(=O)(=O)c1ccc(N/N=C2\C(=O)Nc3ccc4ncccc4c32)cc1` to `CS(=O)(=O)CCNCc1ccc(-c2ccc3ncnc(Nc4ccc(OCc5ccccc5)c(C(F)(F)F)c4)c3c2)o1`, the inhibition rises from 0.87% to 12.5%.
